Test systems include HCT-15 colon; HT29 colon; SNB-75 CNS; SNB-19 CNS; U251 CNS; PC-3 prostate; SK-MEL-5 melanoma; UACC-62 melanoma; LOX IMVI melanoma; SK-MEL-28 melanoma; SK-MEL-2 melanoma; EKVX NSCLC; SN12C renal; UO-31 renal; TK-10 renal; ACHN renal; CAKI-1 renal; A498 renal; CCRF-CEM leukemia; MOLT-4 leukemia.
What all share (assay): NCI-60 one-dose screen, 48 h (100 = growth as untreated, 0 = no growth, -100 = all killed)
What all share (conditions): 10 µM unless noted

Each structure is given as a SMILES string. Compounds without any hit were thinned out: in the full panel of roughly 83,000, 20% have a hit.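 Single-concentration screen, 48 h exposure, 96-well plates. Endpoint: percent growth. Below 10 = active.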 A number with no mark means an inactive call. Activity calls are given as the source filed them.

Turning to `COc1ccc(-c2cn(-c3cc(OC)c(OC)c(OC)c3)c(=O)n2C(C)=O)cc1`, the growth was 90.9% in the assay with HCT-15 colon; 85.4% in the assay on HT29 colon; 88.3% with SNB-75 CNS; 92.9% in the assay with SNB-19 CNS; 97.6% in the assay on U251 CNS; 105% with PC-3 prostate. In addition, the growth in the assay on SK-MEL-5 melanoma was 94%; in the assay with UACC-62 melanoma, 84.2%; in the assay on LOX IMVI melanoma, 95.5%; in the assay on SK-MEL-28 melanoma, 103%; with SK-MEL-2 melanoma, 86.3%; with EKVX NSCLC it was 91%. Also, the growth in the assay on SN12C renal was 91.3%; with UO-31 renal, 84.3%; in the assay with TK-10 renal, 98.9%; in the assay with ACHN renal, 87.1%; with CAKI-1 renal it was 12.1%; in the assay with A498 renal, 68.3%. The growth in the assay with CCRF-CEM leukemia is 91.7%; in the assay with MOLT-4 leukemia, 75.1%.

As to `COc1ccc(-c2nn(-c3ccccc3)cc2/C=C2/SC(=S)N(C)C2=O)cc1`, the growth was 74.2% with HCT-15 colon; 64.6% in the assay with HT29 colon; 33.3% in the assay with SNB-75 CNS; 60.7% in the assay with SNB-19 CNS; 8.95% (active) in the assay on U251 CNS; 84.9% in the assay with PC-3 prostate. Further, the growth is 98.5% with SK-MEL-5 melanoma; 86% in the assay on UACC-62 melanoma; 77.1% in the assay on LOX IMVI melanoma; 108% with SK-MEL-28 melanoma; 108% in the assay on SK-MEL-2 melanoma; 74.4% in the assay with EKVX NSCLC. The growth is 34.2% with SN12C renal; 16% in the assay on UO-31 renal; 27.7% with TK-10 renal; -0.446% (active) with ACHN renal; 38.5% with CAKI-1 renal; 96.9% with A498 renal. For the same compound, the values for the growth with CCRF-CEM leukemia and in the assay with MOLT-4 leukemia were 49.6% and 81.3%, respectively.

Consider `COc1ccccc1NC(=O)Cn1cc(CN2CCN(c3ccnc4cc(Cl)ccc34)CC2)nn1`, for which the growth is 91.8% with HCT-15 colon; 105% in the assay on HT29 colon; 75.2% in the assay on SNB-75 CNS; 93.2% in the assay on SNB-19 CNS; 97.1% with U251 CNS; 71.8% in the assay on PC-3 prostate. Moreover, the growth in the assay on SK-MEL-5 melanoma is 73%; in the assay with UACC-62 melanoma, 83.9%; with LOX IMVI melanoma, 95.1%; in the assay with SK-MEL-28 melanoma it was 84.1%; in the assay with SK-MEL-2 melanoma, 112%; in the assay on EKVX NSCLC, 92.5%. Also, the growth with SN12C renal is 98%; with UO-31 renal it was 66.8%; with TK-10 renal, 102%; in the assay with ACHN renal, 95.3%; in the assay with CAKI-1 renal, 80.2%; in the assay with A498 renal, 94.8%. Besides, the figures for the growth in the assay with CCRF-CEM leukemia and with MOLT-4 leukemia were -34.8% (active) and 70.8%, respectively.

Turning to `O=[N+]([O-])C1C(c2ccccc2)C12c1ccccc1-c1ccccc12` (stereo not given), the growth in the assay with HCT-15 colon is 17.5%; in the assay on HT29 colon, -13.4% (active); in the assay with SNB-75 CNS, 29%; in the assay with SNB-19 CNS, 43.3%; in the assay with U251 CNS, -15.2% (active); in the assay with PC-3 prostate, 12.2%. In addition, the growth in the assay with SK-MEL-5 melanoma was -16.5% (active); with UACC-62 melanoma it was 17.8%; with LOX IMVI melanoma it was -44.4% (active); in the assay on SK-MEL-28 melanoma, 49.2%; in the assay with SK-MEL-2 melanoma, -1.42% (active); with EKVX NSCLC it was 77.9%. Further, the growth in the assay on SN12C renal was 23%; in the assay on UO-31 renal, 28.3%; in the assay with TK-10 renal, 23.2%; in the assay on ACHN renal it was 29.6%; in the assay on CAKI-1 renal, 34.6%; in the assay with A498 renal it was -12.8% (active). Also, the growth was -12.1% (active) in the assay on CCRF-CEM leukemia and -17.1% (active) in the assay with MOLT-4 leukemia.

As for `Cc1cccc(N2CCN(CC(O)COc3ccc(Cl)cc3)CC2)c1` (stereo not given), the growth is 97.4% in the assay on HCT-15 colon; 114% with HT29 colon; 104% with SNB-75 CNS; 98.3% in the assay with SNB-19 CNS; 95.7% in the assay with U251 CNS; 91.9% in the assay on PC-3 prostate. Also, the growth was 97.4% in the assay on SK-MEL-5 melanoma; 96.4% in the assay on UACC-62 melanoma; 97.6% with LOX IMVI melanoma; 117% with SK-MEL-28 melanoma; 89.5% in the assay on SK-MEL-2 melanoma; 96.8% in the assay with EKVX NSCLC. The growth with SN12C renal is 95.2%; in the assay with UO-31 renal it was 85.3%; in the assay with TK-10 renal it was 116%; in the assay on ACHN renal, 93.7%; in the assay with CAKI-1 renal, 84.5%; in the assay with A498 renal, 115%. Moreover, the growth was 97.7% in the assay with CCRF-CEM leukemia and 77.1% in the assay on MOLT-4 leukemia.

`N#Cc1cnc(NCCc2ccncc2)nc1-n1cnc2ccccc21`: the growth in the assay with HCT-15 colon was 36.8%; in the assay with HT29 colon it was 49%; in the assay on SNB-75 CNS, 82.6%; with SNB-19 CNS, 94.7%; in the assay with U251 CNS, 58.7%; in the assay with PC-3 prostate, 64.1%. Besides, the growth with SK-MEL-5 melanoma was 79.8%; in the assay on UACC-62 melanoma, 48.5%; in the assay on LOX IMVI melanoma it was 41.2%; with SK-MEL-28 melanoma, 80.9%; with SK-MEL-2 melanoma it was 34.6%; in the assay with EKVX NSCLC, 72.6%. The growth in the assay with SN12C renal is 65.1%; with UO-31 renal, 33.3%; in the assay with TK-10 renal, 20.4%; in the assay on ACHN renal it was 26.1%; in the assay on CAKI-1 renal, 8.54% (active); with A498 renal, 29.6%. Also, the growth with CCRF-CEM leukemia is 77.2%; in the assay with MOLT-4 leukemia it was 47.3%.

Regarding `CN(CCOc1ccc(C#N)cc1)CCOc1ccc(C#N)cc1`, the growth was 85.8% in the assay on HCT-15 colon; 88.7% with HT29 colon; 83.4% in the assay on SNB-75 CNS; 44.5% in the assay with SNB-19 CNS; 78% in the assay with U251 CNS; 71.7% in the assay with PC-3 prostate. Further, the growth in the assay with SK-MEL-5 melanoma is 6.74% (active); with UACC-62 melanoma, 73.4%; in the assay on LOX IMVI melanoma, 84.9%; in the assay with SK-MEL-28 melanoma it was 94.9%; in the assay on SK-MEL-2 melanoma, 66.9%; in the assay on EKVX NSCLC it was 80.3%. Further, the growth is 81.6% with SN12C renal; 63% with UO-31 renal; 94.3% with TK-10 renal; 83.6% in the assay with ACHN renal; 99.7% with CAKI-1 renal; 12.7% with A498 renal. Moreover, the values for the growth in the assay on CCRF-CEM leukemia and with MOLT-4 leukemia were -84.4% (active) and 94.4%, respectively.

These data come from PubChem BioAssay (NCI).
